Source: PubChem BioAssay (NCI)
Compounds without any hit were thinned out: in the full panel of roughly 83,000, 20% have a hit.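 The test compound was applied at a single concentration to cells in 96-well plates for 48 hours, and percent growth was recorded.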 Unmarked numbers belong to inactive results. The source made the active and inactive calls. The calls were made as follows: active = growth percent below 10; inactive = the rest.

tested on: MDA-MB-468 breast; assay: NCI-60 one-dose screen, 48 h (100 = growth as untreated, 0 = no growth, -100 = all killed); conditions: 10 µM unless noted

Row | Compound | growth
1 | C#CCOc1ccc(C(Nc2ccc(Cl)cc2)c2nnnn2C2CCCCC2)cc1 (stereo not given) | 87.1%
2 | Cc1ccc2nc(-c3ccc(N=Cc4ccccc4O)cc3)sc2c1 | 86.4%
3 | CCc1ncnc2c1ccn2C(C)c1ccc(OC)c(F)c1 (stereo not given) | -1.21% (active)
4 | CS(=O)(=O)C1=CN(CCO)C(=O)N2CCCN=C12 | 93.3%
5 | COc1ccc2c(c1)cn1c3ccc(OC)cc3[nH]c(=O)c21 | -12% (active)
6 | Nc1ncc(-c2ccc3ncnc(Nc4ccc(F)c(Cl)c4)c3c2)cn1 | -22.3% (active)
7 | O=C1C(=O)c2cccnc2-c2ncccc21 | -91% (active)
8 | COC(=O)c1ccc2c(c1)c1c(C)c3ccncc3c(C)c1n2C | 39.5%
9 | O=[N+]([O-])c1ccc(NS(=O)(=O)c2cc(Cl)ccc2Cl)c2ccccc12 | 23.6%
10 | CCOC(=O)c1c(C)nc2c(c1N)CC(=O)N2Cc1cc(OC)c(OC)c(OC)c1 | -4.22% (active)
11 | Cc1[nH]nc2ccc3nc(-c4ccc5[nH]ncc5c4)c4c(c3c12)CCCC4 | -6.72% (active)
12 | C=C1C(=O)O[C@H]2[C@H]1CC/C(COC(=O)NCc1c[nH]c3ccc(OC)cc13)=C\CC[C@@]1(C)O[C@@H]21 | -27.8% (active)
13 | O=C(CSc1nc2sc3c(c2c(=O)n1-c1ccccc1)CCCCC3)N/N=C/c1ccc(F)cc1 | -3.84% (active)
14 | CS(=O)(=O)c1ccc(C(=O)N2N=C(c3ccccc3)CC2c2ccc3c(c2)OCO3)cc1 (stereo not given) | 90.1%
15 | O=C(COc1ccc(-c2nc3cc(Cl)c(Cl)cc3[nH]2)cc1)N=Nc1c(O)[nH]c2ccccc12 | -49.5% (active)
16 | COC(=O)/C=C1/SC(=Nc2ccc(F)cc2)N(CCc2c[nH]c3ccc(O)cc23)C1=O | 36%
17 | COc1ccc(S(=O)(=O)c2ccc(C(N)=O)cc2)cc1NC(=O)c1[nH]c(C)c2c1CCCCC2=O | 31.9%
18 | Cc1ccc2cccc(OC(=O)Nc3cccc(C(F)(F)F)c3)c2n1 | 75.4%
19 | O=C1CSC(c2ccccc2)N1c1ccccc1 (stereo not given) | 90.6%
20 | CC1SC(c2cccc(Oc3ccccc3)c2)N(CCc2cccs2)C1=O (stereo not given) | -45.5% (active)

Row | Compound | growth
21 | O=C(N(c1ccccc1)c1ccccc1)n1ccc2nc(Cl)nc(Cl)c21 | -0.952% (active)
22 | CN(C)c1ccc(Cc2cc(-c3ccccc3)nn(C/C(=N/O)c3ccccc3)c2=O)cc1 | 57.1%
23 | O=c1c2cc(F)ccc2sc2c(NCCCN3CCCC3)nc3ccccc3c12 | -13.7% (active)
24 | O=C1OC(c2ccccc2)C(O)=C1c1ccccc1 (stereo not given) | 108%
25 | CC(=O)Nc1nc(C)c(C(=O)NNC=O)s1 | 116%
26 | COc1ccc(N/C=C/C2=[N+](C)c3ccccc3C2(C)C)c(OC)c1 | 80.5%
27 | C=C1C(=O)O[C@H]2[C@H]1CC/C(COC(=O)NCCCCNC(=O)OC/C1=C/CC[C@@]3(C)O[C@H]3[C@H]3OC(=O)C(=C)[C@@H]3CC1)=C\CC[C@@]1(C)O[C@@H]21 | -14.8% (active)
28 | COc1ccc(-c2cc(-c3ccc(OC)cc3)c3sc(=O)[nH]c3n2)cc1 | 96.4%
29 | CCN(CC)S(=O)(=O)c1ccc(S(=O)(=O)N2CCC[C@@H](C(=O)N3CCN(C(=O)OC(C)(C)C)CC3)C2)cc1 | 15.6%
30 | O=c1ccc2nc(-c3ccccc3)nn(-c3ccccc3)c-2c1 | -81.6% (active)
31 | COc1cc(-c2ccc3ncnc(NCc4ccccc4)c3c2)cnc1OC | 15.8%
32 | COc1ccc2occ(C3=C(c4c[nH]c5ccccc45)C(=O)NC3=O)c2c1 | -2.93% (active)
33 | O=C(NCN1C(=O)c2cccc3cccc(c23)C1=O)N1CCC(Cc2ccccc2)CC1 | 101%
34 | Cc1cc(C)c(O)c(CNCCCCCCNCc2cc(C)cc(C)c2O)c1 | -72.2% (active)
35 | COc1cc(C(=O)C[n+]2ccc3ccccc3c2)cc(OC)c1OC | 98.3%
36 | CCOC(=O)C1OC1c1ccccc1 (stereo not given) | 106%
37 | FC(F)(F)c1cccc([Si](F)(c2cccc(C(F)(F)F)c2)c2cccc(C(F)(F)F)c2)c1 | 54.4%
38 | CCCCOc1nc2ccc(C)cc2cc1/C=C/C(=O)/C=C/c1ccc2c(c1)OCO2 | 95.9%
39 | COC(=O)[C@]1(C)CC[C@]2(C)CC[C@]3(C)C(=CC(=O)[C@@H]4[C@@]5(C)CCC(=O)NC(C)(C)[C@@H]5CC[C@]43C)[C@@H]2C1 | -49.5% [100 µM] (active)
40 | C=C1c2c(Cl)ccc(O)c2C(O)=C2C(=O)[C@]3(O)C(O)=C(C(N)=O)C(=O)[C@@H](N(C)C)[C@@H]3[C@@H](O)[C@H]12 | -4.52% (active)
